We go through 17 compounds from ChEMBL document CHEMBL1961873, “Compounds: GSK PKIS; Assays: Nanosyn kinase panel” (2012).

In test [1] the target is T1, Muscle, skeletal receptor tyrosine-protein kinase (Homo sapiens) (UniProt O15146).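 Note: reported value is the mean percent inhibition of MuSK kinase.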
T1 sequence (whole entry): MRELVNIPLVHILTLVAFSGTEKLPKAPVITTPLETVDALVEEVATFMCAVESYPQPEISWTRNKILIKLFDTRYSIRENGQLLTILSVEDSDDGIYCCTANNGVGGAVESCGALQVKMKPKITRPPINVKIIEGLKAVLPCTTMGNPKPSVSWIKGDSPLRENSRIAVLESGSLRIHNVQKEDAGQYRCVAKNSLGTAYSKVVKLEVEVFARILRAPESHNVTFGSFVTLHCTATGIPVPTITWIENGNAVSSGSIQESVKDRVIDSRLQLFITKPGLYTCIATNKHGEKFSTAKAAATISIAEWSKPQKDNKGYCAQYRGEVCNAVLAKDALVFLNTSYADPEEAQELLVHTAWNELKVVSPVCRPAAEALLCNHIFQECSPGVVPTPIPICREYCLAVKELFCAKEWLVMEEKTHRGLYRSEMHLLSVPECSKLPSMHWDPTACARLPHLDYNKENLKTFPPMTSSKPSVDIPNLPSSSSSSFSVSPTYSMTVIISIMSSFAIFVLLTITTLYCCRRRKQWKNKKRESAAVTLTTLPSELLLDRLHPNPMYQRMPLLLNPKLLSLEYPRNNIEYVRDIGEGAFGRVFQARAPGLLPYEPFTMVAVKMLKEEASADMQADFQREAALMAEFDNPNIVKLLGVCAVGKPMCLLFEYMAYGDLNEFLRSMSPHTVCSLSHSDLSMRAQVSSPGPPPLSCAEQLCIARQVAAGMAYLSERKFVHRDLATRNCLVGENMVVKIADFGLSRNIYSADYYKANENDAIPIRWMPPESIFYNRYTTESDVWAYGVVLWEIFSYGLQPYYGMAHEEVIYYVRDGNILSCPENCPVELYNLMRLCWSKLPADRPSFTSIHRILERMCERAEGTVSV
The following applies: at 1 µM.

For test [2], the target named is Platelet-derived growth factor receptor alpha (Homo sapiens) (UniProt P16234). The following applies: at 0.1 µM.
For test [3] the target is unchanged. The following applies: at 1 µM.
The subject of test [4] is Platelet-derived growth factor receptor alpha (Homo sapiens), P16234 [D842V]. The following applies: at 0.1 µM.
The test system is the same in test [5]. The following applies: at 1 µM.
For test [6], the system named is Platelet-derived growth factor receptor alpha (Homo sapiens), P16234 [T674I]. The following applies: at 0.1 µM.
Test [7] has the same test system. The following applies: at 1 µM.
Test [8] relates to Platelet-derived growth factor receptor alpha (Homo sapiens), P16234 [V561D]. The following applies: at 0.1 µM.
The test system is the same in test [9]. The following applies: at 1 µM.
Test [10] concerns the target Platelet-derived growth factor receptor beta (Homo sapiens) (UniProt P09619). The following applies: at 0.1 µM.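 Note: reported value is the mean percent inhibition of the kinase.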

Structures are written as SMILES.

Sequence of Platelet-derived growth factor receptor alpha (Homo sapiens), P16234 [D842V] (P16234 whole entry D842V): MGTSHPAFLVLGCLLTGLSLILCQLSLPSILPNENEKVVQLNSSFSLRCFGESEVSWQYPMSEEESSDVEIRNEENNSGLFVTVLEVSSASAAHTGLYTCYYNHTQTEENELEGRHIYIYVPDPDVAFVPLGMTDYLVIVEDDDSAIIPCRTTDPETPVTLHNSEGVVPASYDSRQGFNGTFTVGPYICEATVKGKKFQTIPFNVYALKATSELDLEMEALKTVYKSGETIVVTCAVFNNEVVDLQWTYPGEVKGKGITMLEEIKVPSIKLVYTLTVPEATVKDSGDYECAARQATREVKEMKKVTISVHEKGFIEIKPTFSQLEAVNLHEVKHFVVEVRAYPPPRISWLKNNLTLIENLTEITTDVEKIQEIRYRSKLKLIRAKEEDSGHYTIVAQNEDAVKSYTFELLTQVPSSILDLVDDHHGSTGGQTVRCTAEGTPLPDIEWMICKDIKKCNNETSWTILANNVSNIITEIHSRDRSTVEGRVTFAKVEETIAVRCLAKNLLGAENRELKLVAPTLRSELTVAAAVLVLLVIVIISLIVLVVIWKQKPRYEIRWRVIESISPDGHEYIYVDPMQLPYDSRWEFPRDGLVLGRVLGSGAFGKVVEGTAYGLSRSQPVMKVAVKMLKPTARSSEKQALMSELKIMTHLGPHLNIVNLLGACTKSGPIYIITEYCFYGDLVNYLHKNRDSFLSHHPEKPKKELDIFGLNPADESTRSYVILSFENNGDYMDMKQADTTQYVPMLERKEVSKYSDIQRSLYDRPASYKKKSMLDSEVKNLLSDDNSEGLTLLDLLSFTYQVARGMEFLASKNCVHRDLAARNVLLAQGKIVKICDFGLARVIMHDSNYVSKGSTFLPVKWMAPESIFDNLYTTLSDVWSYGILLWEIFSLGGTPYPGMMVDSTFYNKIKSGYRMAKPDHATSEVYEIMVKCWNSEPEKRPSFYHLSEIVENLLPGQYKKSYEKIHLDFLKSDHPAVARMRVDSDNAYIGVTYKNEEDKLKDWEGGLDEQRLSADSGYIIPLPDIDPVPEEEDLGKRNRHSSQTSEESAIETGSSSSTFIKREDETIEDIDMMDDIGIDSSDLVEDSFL
Sequence of Platelet-derived growth factor receptor alpha (Homo sapiens), P16234 [T674I] (P16234 whole entry T674I): as the sequence (P16234 whole entry D842V) above, with T674I, V842D counted along it
Sequence of Platelet-derived growth factor receptor alpha (Homo sapiens) (P16234 whole entry): as the sequence (P16234 whole entry D842V) above, with V842D counted along it
Sequence of Platelet-derived growth factor receptor alpha (Homo sapiens), P16234 [V561D] (P16234 whole entry V561D): as the sequence (P16234 whole entry D842V) above, with V561D, V842D counted along it
Sequence of Platelet-derived growth factor receptor beta (Homo sapiens) (P09619 whole entry): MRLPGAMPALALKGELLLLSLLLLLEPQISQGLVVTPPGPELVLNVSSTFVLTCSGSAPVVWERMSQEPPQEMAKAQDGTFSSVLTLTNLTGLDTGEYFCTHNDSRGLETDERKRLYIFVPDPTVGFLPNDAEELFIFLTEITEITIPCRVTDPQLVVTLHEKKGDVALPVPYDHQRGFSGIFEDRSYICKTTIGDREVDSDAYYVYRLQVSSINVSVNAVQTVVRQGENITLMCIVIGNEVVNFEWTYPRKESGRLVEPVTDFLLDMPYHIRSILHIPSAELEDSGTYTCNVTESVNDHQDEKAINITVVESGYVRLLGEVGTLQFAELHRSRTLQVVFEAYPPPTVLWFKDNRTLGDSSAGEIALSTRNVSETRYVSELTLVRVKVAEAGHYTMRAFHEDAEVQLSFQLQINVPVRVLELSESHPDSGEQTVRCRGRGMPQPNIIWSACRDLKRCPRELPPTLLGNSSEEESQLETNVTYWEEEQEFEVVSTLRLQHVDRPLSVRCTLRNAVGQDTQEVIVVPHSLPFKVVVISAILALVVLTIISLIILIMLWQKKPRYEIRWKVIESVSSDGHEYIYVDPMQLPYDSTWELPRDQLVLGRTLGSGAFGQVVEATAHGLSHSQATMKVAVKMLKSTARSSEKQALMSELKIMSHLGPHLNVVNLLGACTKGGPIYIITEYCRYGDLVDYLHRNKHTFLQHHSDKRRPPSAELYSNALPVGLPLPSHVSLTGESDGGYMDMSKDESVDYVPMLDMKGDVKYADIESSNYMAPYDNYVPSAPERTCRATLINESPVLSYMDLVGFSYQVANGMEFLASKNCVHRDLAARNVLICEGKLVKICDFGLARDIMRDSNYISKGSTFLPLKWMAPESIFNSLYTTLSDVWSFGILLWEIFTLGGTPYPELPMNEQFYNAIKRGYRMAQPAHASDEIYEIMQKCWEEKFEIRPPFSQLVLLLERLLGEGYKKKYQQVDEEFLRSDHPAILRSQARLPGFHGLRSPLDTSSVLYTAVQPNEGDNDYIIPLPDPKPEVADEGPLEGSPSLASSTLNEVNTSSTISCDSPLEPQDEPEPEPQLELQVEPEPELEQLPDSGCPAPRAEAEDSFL

For `Cc1ccc(NC(=O)c2ccnc(N3CCCC3)c2)cc1-c1ccc(C(=O)NCC2CC2)cc1`, the inhibition came out at 9.18% in test [1]; 9.86% in [2]; 20.7% in test [3]; 3.63% in [4]; 5.68% in test [5]; 6.03% in test [6]. Moreover, the inhibition is 5.86% in test [7], 2.7% in [8], 11.8% in test [9] and 6.34% in test [10].
For the compound `CCn1c(-c2nonc2N)nc2cncc(C(=O)N3CCNCC3)c21`, the inhibition in test [1] is 4.88%; in test [2] it was 6.44%; in test [3] it was 9.34%; in test [4], 1.69%; in test [5] it was 6.27%; in test [6], 4.21%. The inhibition in test [7] was determined as 6.95%; in [8] it was 1.16%; in test [9], 4.29%; in test [10] it was 1.44%.
For the compound `NS(=O)(=O)c1ccc(N/N=C2\C(=O)Nc3ccc(C(=O)NCCc4c[nH]cn4)cc32)cc1`, the inhibition in [1] turned out to be 43.1%; in [2], 23.6%; in test [3], 65.6%; in test [4], 15.9%; in test [5], 62.5%; in [6] it was 6.94%. The inhibition in test [7] amounted to 14.5%; in test [8], 12.9%; in test [9] it was 54.9%; in [10], 38.6%.
For `Nc1ncnc2occ(-c3ccc(NC(=O)Nc4cccc(C(F)(F)F)c4)cc3)c12`, the inhibition was determined as 90.2% in test [1]; 88.2% in [2]; 93.1% in test [3]; 26.5% in test [4]; 76.4% in test [5]; 79.5% in [6]. The inhibition in [7] amounted to 85%; in test [8], 95.3%; in test [9] it was 99%; in [10], 69.4%.
With `Nc1ncnc2occ(-c3ccc(NC(=O)Nc4cc(C(F)(F)F)cc(C(F)(F)F)c4)cc3)c12`, the inhibition in test [1] stood at 89.3%; in test [2], 79.8%; in test [3], 79.7%; in [4], 14.7%; in test [5] it was 66.7%; in test [6], 60.3%. In addition, the inhibition in test [7] worked out at 94.9%; in test [8], 90.5%; in test [9], 96%; in test [10], 67.8%.
Consider `CCn1c(-c2nonc2N)nc2c(C#CC(C)(C)O)nc(OC[C@@H](N)c3ccccc3)cc21`, for which the inhibition in [1] was 2.97%; in test [2], 3.38%; in test [3], 30.9%; in test [4] it was 3.93%; in [5] it was 39%; in test [6], 1.39%. The inhibition in test [7] is 27.6%; in [8], -2.3%; in [9], 19.5%; in [10], 7.96%.
As to `CCCN1CCC=C(c2ccc(Nc3nc(Nc4ccccc4C(N)=O)c4cc[nH]c4n3)c(C)c2)C1`, the inhibition is 20.5% in test [1]; 9.67% in test [2]; 40.6% in test [3]; 2.55% in test [4]; 24.2% in test [5]; 4.99% in test [6]. Moreover, the inhibition was found to be 9.94% in [7], 5.63% in test [8], 28.7% in test [9] and 8.75% in [10].
In the case of `CC1=C(C(=O)Nc2ccc3[nH]ncc3c2)C(c2ccc(F)cc2)NC(=O)N1` (stereo not given), the inhibition in test [1] was 5.88%; in test [2], 4.38%; in [3], 10.7%; in [4], 1.76%; in test [5] it was 3.2%; in [6], 3.58%. The inhibition in [7] stood at 3.03%; in [8] it was 3.01%; in test [9], 3.64%; in test [10], 3.65%.
Consider `COc1ccc(-c2ccncc2)cc1C(N)=O`, for which the inhibition in test [1] was determined as 8.58%; in test [2], 10.2%; in test [3], 15.4%; in test [4] it was 1.62%; in test [5], 4.35%; in test [6], 5.26%. The inhibition was found to be 8.98% in test [7], 3.41% in [8], 6.77% in [9] and 5.16% in test [10].
Take `O=C1Nc2ccc(C(=O)c3ccco3)cc2C1=Cc1cc(Cl)c(O)c(Cl)c1`: the inhibition in test [1] turned out to be 8.26%; in test [2], 8.06%; in test [3] it was 26%; in test [4] it was 4.54%; in [5], 19.8%; in test [6], 6.25%. Also, the inhibition was 11.5% in test [7], 7.12% in test [8], 26.8% in [9] and 7.32% in [10].
Regarding `COc1cc2c(cc1Nc1nc(N3CCc4ccccc43)c3cc[nH]c3n1)N(C(=O)CN(C)C)CC2`, the inhibition was 4.18% in test [1]; 4.13% in [2]; 3.64% in test [3]; 0.92% in test [4]; -1.2% in test [5]; 1.67% in [6]. Moreover, the inhibition was 0.13% in test [7], -0.57% in test [8], 2.32% in test [9] and 1.46% in test [10].
For `CN(C)c1cc2c(Nc3ccc4nc(Cc5ccccc5)[nH]c4c3)ncnc2cn1`, the inhibition in test [1] was 0.22%; in test [2], 9.58%; in test [3] it was 24.4%; in test [4], 4.07%; in test [5], 5.67%; in test [6] it was 5.35%. Further, the inhibition turned out to be 6.9% in [7], 5.97% in test [8], 22.8% in test [9] and 5.76% in [10].
`CCn1c(-c2nonc2N)nc2ccncc21`: the inhibition in test [1] is 1.96%; in test [2], 8.83%; in [3] it was 7.48%; in test [4], 0.54%; in test [5], 1.96%; in [6] it was 2.72%. The inhibition in [7] was 1.31%; in test [8], 2.31%; in test [9] it was 3.59%; in test [10], 0.36%.
Turning to `NS(=O)(=O)c1cccc(-c2ccc3c(NC(=O)C4CC4)n[nH]c3c2)c1`, the inhibition is 4.13% in test [1]; 3.24% in test [2]; 9.75% in [3]; 1.86% in [4]; 7.06% in test [5]; -0.86% in [6]. For the same compound, the inhibition was 1.24% in [7], 3.88% in test [8], 6.54% in [9] and 0.91% in [10].
With `COc1cccc(-n2ncc3c(N/N=C/c4cccc(F)c4)ncnc32)c1`, the inhibition was determined as 11.4% in test [1]; 13.6% in [2]; 49.5% in test [3]; 10.6% in test [4]; 48.1% in [5]; 6.11% in [6]. Further, the inhibition in test [7] worked out at 22.2%; in test [8] it was 8.22%; in test [9] it was 41.1%; in test [10] it was 12.2%.
For `CCn1c(-c2nonc2N)nc2cnc(Oc3cccc(NC(=O)c4ccc(OCCN5CCOCC5)cc4)c3)cc21`, the inhibition in [1] was -1.35%; in test [2], 5.93%; in [3], 9.57%; in test [4] it was 1.95%; in test [5], 4.64%; in [6], 4.39%. The inhibition in [7] was found to be 9.13%; in test [8], 3.13%; in [9] it was 3.7%; in [10], 2.12%.
As for `COC(=O)Nc1nc2cc(Oc3ccc(NC(=O)Nc4cccc(C(=O)O)c4)cc3)ccc2[nH]1`, the inhibition in test [1] was found to be 2.82%; in test [2], 10.8%; in [3], 39.3%; in [4], 0.99%; in test [5], 1.56%; in test [6], 6.17%. In addition, the inhibition in test [7] stood at 35.1%; in [8] it was 18.8%; in [9], 43.9%; in test [10], 6.26%.

For orientation: inhibition means the relative decrease from the control value, in per cent.
